A selection: hits, their analogues and other compounds. The true share with any hit is near 3.7%.
BoNT A protease – BoNT A light chain protease inhibition; multiplex microsphere protease substrate cleavage, flow cytometry; inhibition, % at 10 µM; 0.17% of 360,000 active; AID 588499
Autofluor counter – flagged as autofluorescent in microsphere protease counterscreen | compound autofluorescence counterscreen, microsphere flow cytometry; hits give high values | fluorescence intensity (concentration not given with the values) | 3.1% of 360,000 active | AID 624483; in the data active = fluorescence intensity above about 16000; inconclusive = no clear call, values can overlap the other calls
BoNT-F LC inh – inhibitors of Botulinum neurotoxin F light chain protease; Multiplex microsphere protease cleavage assay, flow cytometry; inhibition, % at 10 µM; 0.22% of 360,000 active; AID 588497; in the data active = inhibition above about 35%, passing the limit was not always enough; inconclusive = no clear call, values can overlap the other calls
Anthrax LF prot – inhibitors of Bacillus anthracis lethal factor protease; multiplex microsphere protease cleavage assay, LF; 0.12% of 360,000 active; inhibition, % at 10 µM; P15917
MazF activator – increases E. coli MazEF RNase cleavage of RNA | P0AE70 | FAM/BHQ RNA-DNA oligo cleavage fluorescence, 5 h | activation, % at 20 µM | 0.32% of 350,000 active; in the data active = activation above about 50%
Target sequence (P0AE70 whole entry, looked up): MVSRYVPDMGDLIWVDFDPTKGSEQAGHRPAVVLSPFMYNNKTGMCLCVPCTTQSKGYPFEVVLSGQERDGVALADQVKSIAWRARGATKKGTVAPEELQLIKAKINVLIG
Each line names hits and unclear results; the compound was inactive in the other large screens. Rule as the data show it, unless noted: active = inhibition above about 30%; inconclusive = no clear call, values can overlap the other calls; inactive = below that.

O=C1OCc2cc(NC(=O)C3CCCCC3)ccc21	BoNT A protease inconclusive, Autofluor counter 20191
COc1ccc(OCCOC(=O)c2cccc(-n3cnnn3)c2)cc1	Autofluor counter 20878
Cc1cccc(Cn2c(Cc3ccccc3)nc3ccccc32)c1	none
C=CCNC(=S)N/N=C(\C)c1ccccn1	Autofluor counter 16885
COc1ccc(-c2c(C)c3ccc(O)cc3oc2=O)cc1	none
Cn1c(NCc2ccco2)nc2ccccc21	BoNT A protease inconclusive, Autofluor counter 17845
O=C(N/N=C/c1ccc([N+](=O)[O-])o1)C1CC1	none
O=c1[nH]c(N/N=C/c2ccccc2)nc2ccccc12	Autofluor counter 16682
Cn1c(SCC(=O)Nc2ccccc2-c2ccccc2)nnc1-c1ccco1	Autofluor counter 16441
O=S(=O)(c1ccc(F)cc1)c1nc(-c2ccccc2F)oc1N1CCCCC1	BoNT A protease inconclusive, Autofluor counter 20089
CCCOc1ccc(C2=CSC3=NCCN23)cc1	none
CCOCCn1c(=NC(=O)c2ccc(S(=O)(=O)N3CCOCC3)cc2)sc2cc(S(N)(=O)=O)ccc21	none
O=C(NCCc1ccccc1)c1noc2c1CCc1ccccc1-2	Autofluor counter 17456
CCN(CC)S(=O)(=O)c1cccc(C(=O)Nc2ccc(C#N)cc2)c1	Autofluor counter 16843
O=C(CN1CCC(C(=O)c2ccc(F)cc2)CC1)Nc1ccccc1	Autofluor counter 19525
CN(C)C(C)(C)/C=C/C(O)(c1ccccc1)c1ccccc1	BoNT-F LC inh inconclusive
Cc1c(Cl)cccc1NC(=O)CCN1CCCCCC1	none
CCN(CC(=O)Nc1ccc2c(c1)OCCO2)S(=O)(=O)c1cccs1	none (no result: BoNT A protease, Autofluor counter, BoNT-F LC inh, Anthrax LF prot)
NS(=O)(=O)c1ccc(CNC(=O)c2scc3c2CCCC3)cc1	none
C=CCSc1ncc(C#N)c(N)n1	Autofluor counter 20496
CCOc1ccc(N2CC(=O)N(c3ccc(OCC)cc3)CC2=O)cc1	Autofluor counter 22131
CCCCn1c(SCC(=O)Nc2cc(C)[nH]n2)nc2ccsc2c1=O	Autofluor counter 18853
CN(CCC#N)C(=O)COc1ccc(Br)cc1Cl	none
COc1ccc(NC(=O)CSc2nc3ccsc3c(=O)n2CCC(=O)O)c(OC)c1	none
CCc1cc(N2CCOCC2)cc2c1[nH]c1ccccc12	Autofluor counter 17063
CCCNC(=O)c1noc2c1CCc1ccccc1-2	none
Cc1sc2ncnc(SCC(=O)N3CCCC(C(N)=O)C3)c2c1C (centres undefined)	none
CCCCN1C(=O)NC(NS(=O)(=O)c2ccc(N)cc2)(C(F)(F)F)C1=O (centres undefined)	Autofluor counter 19835
N=c1ncn(CC(O)CN2CCOCC2)c2nc(N3CCOCC3)[nH]c12 (centres undefined)	Autofluor counter 22533
Cc1cc(C(=O)Nc2sc3c(c2C#N)CCCC3)no1	none
CC(C)C(NC=C1C(=O)OC(C)(C)OC1=O)C(=O)O (centres undefined)	BoNT A protease inconclusive, Autofluor counter 16608
CCOC(=O)N(c1ccccc1)P1(=S)OCC(C)O1 (centres undefined)	Autofluor counter 20958
COc1ccccc1CNC(=O)C1=CCN(S(=O)(=O)c2ccc(C)cc2)CC1	none
COc1ccccc1NC(=O)c1ccc(CN(c2cc(Cl)ccc2C)S(=O)(=O)c2ccccc2)cc1	none
CC(C)COc1ccc(-c2nnc(-c3ccco3)o2)cc1	Autofluor counter 17184
COc1ccc(C)cc1NC(=O)CSc1nnc(-c2ccco2)n1Cc1ccco1	Autofluor counter 17132
COc1ccc(CCNc2oc(Cc3cccc4ccccc34)nc2C#N)cc1OC	none
COC(=O)[C@H](CC(C)C)NC(=O)Nc1ccc2c(c1)OCCO2	Autofluor counter 22561
O=C(O)CCN1C(=O)c2ccc(NC(=O)COc3ccccc3)cc2C1=O	Autofluor counter inconclusive
CCn1cc([N+](=O)[O-])c(C(=O)Nc2nc(-c3ccc(C)cc3)c(C)s2)n1	Autofluor counter 16716
Cc1ccc(C)c(-n2c(-c3ccc4c(c3)OCO4)n[nH]c2=S)c1	BoNT A protease inconclusive, Autofluor counter 23573
CCN(CC(=O)NCCN1CCOCC1)S(=O)(=O)c1ccc(F)cc1	none
COc1ccc(/C=C/C(=O)c2ccc[nH]2)cc1OC	Autofluor counter 16560
O=C(NCc1ccccn1)c1cc(S(=O)(=O)N2CCN(c3ccccc3)CC2)ccc1Cl	BoNT A protease inconclusive, Autofluor counter 22854
Cc1ccc(NC(=O)CSc2nnc(-c3ccc(S(=O)(=O)N4CCOCC4)cc3)n2C)cc1	BoNT A protease inconclusive, Autofluor counter 19086
CC(=O)c1cccc(NS(=O)(=O)c2cc(OCC(N)=O)c(C)cc2Cl)c1	Autofluor counter 19294
Cc1ccc(NC(=S)NC(=O)c2c(-c3ccccc3Cl)noc2C)cc1	BoNT A protease inconclusive, Autofluor counter 22637
Cc1cc(C(=O)CSc2n[nH]c(N)n2)c(C)n1-c1ccc(F)cc1	BoNT A protease inconclusive, Autofluor counter 22336
O=C(NCCCN1CCOCC1)c1ccc(CS(=O)(=O)c2cccc(C(F)(F)F)c2)o1	Autofluor counter 22992
O=C(CN1C(=O)c2cccc3cccc(c23)C1=O)NCCN1CCOCC1	none
CC(C)NC(=O)CN1CCC(c2nc3ccccc3[nH]2)CC1	none
Cc1noc(C)c1CSc1nc2ccccc2s1	none
COc1cccc(NC(=O)Cn2c(SCC(=O)N3CCOCC3)nc3ccccc32)c1	BoNT A protease inconclusive, Autofluor counter 16158
CCOC(=O)c1cc(C#N)c(NCc2ccccc2)nc1C	none
O=S1(=O)C[C@@H](O)[C@@H](Nc2ccccc2)C1	none (no result: BoNT A protease, Autofluor counter, BoNT-F LC inh, Anthrax LF prot)
CC(C)(C)C(=O)N(CCN(C(=O)C(C)(C)C)c1ccccc1)c1ccccc1	Autofluor counter 23201
COc1ccc(NC(=O)CN2CCC(C)CC2)cc1	Autofluor counter 17348
CN(C)c1ccc(NC(=O)Nc2cccc(Cl)c2)cc1	Autofluor counter 19659
NC(=O)c1ccc(NC(=O)Cc2ccc(S(=O)(=O)N3CCCCC3)cc2)cc1	none
c1csc(CN2CCOCC2)c1	none
O=C(CSc1ccccc1F)NCC(c1ccco1)N1CCCCC1 (centres undefined)	none
CCCCc1c(O)nc(SCC(=O)N2CCOCC2)n(-c2ccc(C)cc2)c1=O	none
COc1ccc(/C=C2\C(=O)NCC(=O)N2C)cc1	BoNT-F LC inh 87.7, Anthrax LF prot 34.2
O=C(Nc1ccccc1C(=O)O)c1cccc(NC(=O)c2ccc(Br)o2)c1	none
Clc1ncccc1-c1nc2ccccc2n1Cc1ccccc1	BoNT A protease inconclusive, Autofluor counter 20310
Cc1ccc[n+](CC2OCc3ccccc3CO2)c1	none
S=c1[nH]nc(Cc2n[nH]c(=S)n2-c2ccccc2)n1-c1ccccc1	none
COC(=O)c1c(C(=O)OC)c2n(c1C)Cc1ccccc1C2	Autofluor counter 22637
COc1ccc(C(=O)n2nc(-c3ccco3)nc2SC)cc1OC	MazF activator 109
Cc1cc(NC(=O)c2ccccc2)no1	none
CC(=O)c1ccccc1NC(=O)COC(=O)CSCC(=O)Nc1cc(C)on1	none

Screens as filed in PubChem BioAssay.
